This is part of a sample that, as a whole, favours compounds with a hit. Of some 79,000 tested, about 15% had one in any assay. Activity calls are given as the source filed them. No stated cut-off is given here; in the data, active means growth inhibition above about 70%; inactive means the rest.
Experiments:
[1] = NCI Yeast Anticancer Drug Screen. Data for the rad50 strain (AID 155);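 further: 0% = growth of vehicle-only cultures of the same strain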; settings: S. cerevisiae rad50 strain growth inhibition, hits give high values
How it was run: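 DNA repair mutant yeast, compound exposure, growth read-out; inhibition is taken relative to vehicle.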

[2] = NCI Yeast Anticancer Drug Screen. Data for the mec2-1 strain (AID 157); settings: S. cerevisiae mec2-1 strain, hits give high values
How it was run: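 Vehicle-treated cultures served as reference for growth inhibition of compound-exposed mec2-1 yeast.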

[3] = NCI Yeast Anticancer Drug Screen. Data for the sgs1 mgt1 strain (AID 161);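 further: 0% = growth of cultures given vehicle only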; settings: S. cerevisiae sgs1 mgt1 strain, hits give high values
How it was run: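 Inhibition of yeast growth, normalised to vehicle-treated controls, is reported for a strain bearing genetic alterations in DNA damage repair.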

[4] = NCI Yeast Anticancer Drug Screen. Data for the cln2 rad14 strain (AID 165);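 further: 0% = growth equal to vehicle treated cultures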; settings: S. cerevisiae cln2 rad14 strain, hits give high values
How it was run: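 Each compound was tested on cln2 rad14 yeast. Inhibition of growth was calculated against vehicle-exposed controls.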

[5] = NCI Yeast Anticancer Drug Screen. Data for the bub3 strain (AID 167); settings: S. cerevisiae bub3 mutant strain, hits give high values
How it was run: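 In this screen, a yeast mutant lacking normal mitotic checkpoint function is challenged with compound. Relative growth versus vehicle gives the inhibition value.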

[6] = NCI Yeast Anticancer Drug Screen. Data for the mlh1 rad18 strain (AID 175); settings: S. cerevisiae mlh1 rad18 strain growth inhibition, hits give high values
How it was run: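 Vehicle-treated cultures served as the reference for growth inhibition in a yeast strain carrying DNA damage repair alterations exposed to each compound.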

[7] = at 5.0 µM (retest, dose inferred, filed as 0.5)
[8] = at 50.0 µM (retest, dose inferred, filed as 5.0)

Measured: growth inhibition

CCC[CH2][Sn]([CH2]CCC)([O]C(=O)C(OC)c1ccccc1)[O]C(=O)C(OC)c1ccccc1 (stereo not given)
inactive: [1]; [7] 44% | [2]; [7] 40% | [3]; [7] 44% | [4]; [7] 36% | [6]; [7] 57%
active: [1]; [8] 97% | [1]; at 50.0 µM 89% | [2]; [8] 96% | [2]; at 50.0 µM 88.3% | [3]; [8] 96% | [3]; at 50.0 µM 84% | [4]; [8] 96% | [4]; at 50.0 µM 88.8% | [5]; [7] 77% | [5]; [8] 98% | [5]; at 50.0 µM 92% | [6]; [8] 98% | [6]; at 50.0 µM 88.3%

CCCn1cc2c(SC)nc(SC)nc2n1
active: [1]; at 50.0 µM 98.1% | [2]; at 50.0 µM 98.3% | [3]; at 50.0 µM 97% | [4]; at 50.0 µM 87.3% | [5]; [8] 99% | [5]; at 50.0 µM 99.5% | [6]; at 50.0 µM 98.1%
inactive: [1]; [7] -1% | [1]; [8] 5% | [2]; [7] 0% | [2]; [8] 46% | [3]; [7] -2% | [3]; [8] 10% | [4]; [7] 2% | [4]; [8] 38% | [5]; [7] 4% | [6]; [7] -3% | [6]; [8] 14%

CC(=O)SCC(=O)Nc1ccc(Cl)cc1
active: [1]; [8] 91% | [1]; at 50.0 µM 88% | [2]; [8] 81% | [3]; [8] 85% | [3]; at 50.0 µM 91.1% | [5]; [8] 90% | [5]; at 50.0 µM 79.9% | [6]; [8] 90% | [6]; at 50.0 µM 91.6%
inactive: [1]; [7] 9% | [2]; [7] 1% | [2]; at 50.0 µM 68.9% | [3]; [7] -4% | [4]; [7] 2% | [4]; [8] 43% | [4]; at 50.0 µM 58.5% | [5]; [7] -18% | [6]; [7] 7%

OC(c1cc(-c2ccc(Cl)c(Cl)c2)nc2ccccc12)C1CCCCN1 (stereo not given)
inactive: [1]; at 50.0 µM 38.2% | [2]; [8] 12% | [2]; at 50.0 µM 32.8% | [3]; at 50.0 µM 9.85% | [4]; [8] 29% | [4]; at 50.0 µM -14.2% | [5]; [8] 61% | [5]; at 50.0 µM 66.3%
active: [1]; [7] 95% | [1]; [8] 70% | [2]; [7] 100% | [3]; [7] 84% | [3]; [8] 77% | [4]; [7] 99% | [5]; [7] 99% | [6]; [7] 99% | [6]; [8] 92% | [6]; at 50.0 µM 88.5%

Cc1ccc(C(C)(C)C)c(O)c1O
inactive: [1]; [7] 4% | [2]; [7] -18% | [3]; [7] 1% | [3]; [8] 52% | [4]; [7] 8% | [5]; [7] -9% | [6]; [7] -25%
active: [1]; [8] 98% | [1]; at 50.0 µM 91.2% | [2]; [8] 98% | [2]; at 50.0 µM 91.7% | [3]; at 50.0 µM 92.1% | [4]; [8] 98% | [4]; at 50.0 µM 91.8% | [5]; [8] 98% | [5]; at 50.0 µM 91.4% | [6]; [8] 97% | [6]; at 50.0 µM 90.5%
